Source: PubChem BioAssay (National Center for Advancing Translational Sciences (NCATS))
Most compounds without a hit are left out; they make up all but 21% or so of the library.
CHX counter: counter-screen hit for Shiga toxin inhibitors, cycloheximide; cell reporter, cycloheximide protein synthesis inhibition counterscreen; max response, %; 12% of 300,000 active; in the data active = max response mostly above about 13%, no sharp cut-off; inactive = mostly below about 14%; also: read at 38.3 µM for the half of the compounds with a filed dose
Pf growth 48h: P. falciparum growth inhibition at 48 hours (one generation). P. falciparum luciferase growth in erythrocytes, 48 h. 5.9% of 310,000 active. AID 504832. Potency, µM (titrated, usually from 28.7 µM), usual class: inhibitors; active = well fitted inhibition curve with a large enough effect; inconclusive = small, poorly fitted or top-dose-only effect, or another doubt; inactive = no such curve, though single readings can be large or run the other way
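Cell-based growth assay: transgenic P. falciparum expressing firefly luciferase, cultured in red cells within RPMI 1640 containing 0.5% w/v Albumax, 24 mM bicarbonate and gentamycin. A drop in luciferase activity indicates inhibition.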
Pf growth 96h: P. falciparum growth inhibition at 96 hour, primary screen for plastid delayed-death inhibitors; 6.9% of 320,000 active; Potency, µM (titrated, usually from 28.7 µM), actives largely listed as inhibitors; P. falciparum luciferase reporter growth, 96 h; active = well fitted inhibition curve with a large enough effect; inconclusive = small, poorly fitted or top-dose-only effect, or another doubt; inactive = no such curve, though single readings can be large or run the other way
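96 h incubation, 37 C, 5% CO2, of luciferase-reporter P. falciparum-infected RBCs (2% hematocrit, 0.05% parasitemia final) with test compounds; endpoint luminescence.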
SARS PLpro yeast: SARS-CoV PLP inhibition in yeast. Potency, µM (series often up to 32.9 µM), hits mostly activators. 0.19% of 330,000 active. AID 485353. S. cerevisiae expressing SARS-CoV PLpro, growth rescue; also: nearly all actives have a fitted effect of over 55% in size
Shiga toxin inh: inhibitors of Shiga toxin in Vero cells; Vero cells, Shiga toxin protein synthesis inhibition reporter; inhibition, % at 38.7 µM; 9.2% of 290,000 active; in the data active = inhibition mostly above about 28%, no sharp cut-off; inactive = mostly below about 43%
NS1 function inh: influenza NS1 inhibition; 0.4% of 270,000 active; AID 2326; Potency, µM (doses to about 46.1 µM); also: actives are rising curves; nearly all actives have a fitted effect of over 50% in size
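In this qHTS, NS1 from influenza A is expressed in budding yeast, where it slows growth. Cells are switched from glucose to 2% galactose medium (pH 6.0, -URA), treated with compound, and growth recovery is read at OD600.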
Of the large screens only hits and unclear results are named; the others gave an inactive call. Unless noted, calls follow the shape of the full dose curve.

O=C(Cn1cccc1C(=O)c1ccccc1)NCc1ccccc1	none (no result: Pf growth 48h, Pf growth 96h)
COC(=O)Cc1ccc(NC(=S)NCC(C)C)cc1	CHX counter 16
COC(=O)C(N)Cc1ccc(Cl)cc1 (stereo not given)	none (no result: CHX counter, SARS PLpro yeast, Shiga toxin inh)
CCN(CC)CC(=O)c1c[nH]c2ccccc12	Pf growth 96h 2.94µM
CS(=O)(=O)N1N=C(c2cccs2)CC1c1ccco1 (stereo not given)	none
Cc1nc(C)c(-c2ccn(S(=O)(=O)c3ccc(Cl)cc3)n2)o1	Pf growth 48h inconclusive
Cc1nn(-c2ccccc2)c(N2CCCC2)c1/C=N/NC(=S)Nc1ccccc1C(F)(F)F	Pf growth 48h inconclusive, Pf growth 96h 4.65µM
Cc1ccc(N(C(=O)c2ccc(S(=O)(=O)N3CCCC3)cc2)C2C=CS(=O)(=O)C2)cc1 (stereo not given)	none
COc1ccc(C2C(C#N)=C(N)N(N(C)C)C3=C2C(=O)CC(C)(C)C3)cc1 (stereo not given)	none
CC1(C)CC(=O)C(C(N)=NC(=O)c2ccccc2)=C(O)C1	CHX counter 39, Shiga toxin inh 70 (no result: NS1 function inh)
O=c1[nH][nH]c(=S)c(=O)[nH]1	none (no result: CHX counter, Pf growth 48h, Pf growth 96h, SARS PLpro yeast, Shiga toxin inh)
COc1ccc(C(C(C(=O)c2cccs2)N2CCOCC2)N2CCOCC2)cc1OC (stereo not given)	CHX counter 16.4, Pf growth 96h inconclusive
O=C(CS(=O)(=O)c1c[nH]c2ccccc12)N1CCCCCC1	none (no result: NS1 function inh)
C1=C(c2c[nH]c3ccccc23)CCNC1	Pf growth 48h 9.3µM
Cc1ccc(C)c(NC(=O)CSc2nc3ccc(N4C(=O)c5ccccc5C4=O)cc3s2)c1	Pf growth 96h 4.1µM
CC1CCCCN1C(=O)COC(=O)c1n[nH]c2ccccc12 (stereo not given)	CHX counter 58.0 (no result: Pf growth 48h)
CCC(C)N1CCC(Oc2ccc(C(=O)NCc3ccccn3)cc2)CC1 (stereo not given)	Pf growth 96h 10µM
CC(=O)Nc1ccc(S(=O)(=O)N2CC3(C)CC2CC(C)(C)C3)cc1 (stereo not given)	none (no result: NS1 function inh)
CCC(CO)Oc1cc(NCc2ccccc2OC)c2ncn(C(C)C)c2c1 (stereo not given)	none (no result: CHX counter, Pf growth 48h, Pf growth 96h, Shiga toxin inh, NS1 function inh)
COc1ccc(OC)c(NC(=O)CN2c3cccc4cccc(c34)S2(=O)=O)c1	none (no result: CHX counter, Pf growth 48h, Pf growth 96h, Shiga toxin inh, NS1 function inh)
CCCSc1nc(C)cc(C)c1S(=O)(=O)c1ccccc1C	Pf growth 48h inconclusive, Pf growth 96h inconclusive
CSc1ccc(S(=O)(=O)NCC(=O)OCC(=O)N(C)Cc2ccccc2)cc1[N+](=O)[O-]	none (no result: CHX counter, Shiga toxin inh, NS1 function inh)
CN(CCOc1ccc(-c2ccn(S(=O)(=O)c3ccc(Cl)cc3)n2)cc1)c1ccccn1	Pf growth 48h 10µM, Pf growth 96h 10µM
CC(=O)NS(=O)(=O)c1ccc(N=c2ssc3c2-c2ccc(C)cc2NC3(C)C)cc1	Pf growth 96h inconclusive
CCCC(C)C1(CC)C(=O)NC(=Nc2ccccc2OC)NC1=O (stereo not given)	Pf growth 96h 10.4µM
O=C(CN1CCN(C(=O)c2ccco2)CC1)Nc1cc(Cl)ccc1Cl	Pf growth 48h 1µM
CCC1CCC/C1=N\NC(=O)c1cc(C)[nH]n1 (stereo not given)	none (no result: Pf growth 48h)
O=c1c2ccccc2[nH]c(=S)n1-c1ccc(Br)cc1	Pf growth 48h inconclusive, Pf growth 96h inconclusive (no result: NS1 function inh)
O=[N+]([O-])c1cc(/C=N\Nc2nccs2)ccc1O	Pf growth 48h inconclusive (no result: Pf growth 96h)
CCCCC(O)(c1ccc(CC)cc1)C(CN1CCOCC1)c1ccccc1 (stereo not given)	Pf growth 48h 1.85µM
COc1ccc(C)cc1NC(=O)CCNC(=O)c1ccco1	Pf growth 48h inconclusive
Clc1ccc([C@H](Cn2ccnc2)OCc2csc3c(Cl)cccc23)c(Cl)c1	Pf growth 48h inconclusive, Pf growth 96h 5.73µM (no result: CHX counter, SARS PLpro yeast, Shiga toxin inh, NS1 function inh)
COc1ccccc1-c1nc(-c2ccncc2)no1	CHX counter 32, Shiga toxin inh 79 (no result: Pf growth 96h)
O=C(CN1C(=O)NC(Cc2ccccc2)C1=O)Nc1ccccc1OC(F)F (stereo not given)	none (no result: CHX counter, Shiga toxin inh, NS1 function inh)
Nc1cc(-c2ccccc2)nn1S(=O)(=O)c1ccc(F)cc1	Pf growth 96h 10.4µM (no result: Pf growth 48h)
CCOC(=O)C1=C(C)NC2=C(C(=O)C(C(=O)OCC)C(c3ccco3)C2)C1c1ccccn1 (stereo not given)	none
O=[n+]1cc(-c2ccc(Cl)cc2)n([O-])c2c1CCCCC2	none
CC(C(=O)Nc1ccc2c(c1)OCCO2)n1nnc(-c2ccccc2)n1 (stereo not given)	Pf growth 96h inconclusive
CC(C)Cn1c(-c2ccco2)csc1=Nc1cccnc1	Pf growth 48h 14.7µM, Pf growth 96h inconclusive
C#CCn1cc(C=C2C(=O)c3ccccc3C2=O)c2ccccc21	Pf growth 96h inconclusive
Cc1ccc(CNC(=O)CCCc2cn(C)c3ccccc23)cc1	Pf growth 96h inconclusive
COc1ccc(CN2CCCCC2c2cccnc2)cc1C (stereo not given)	Pf growth 48h 13µM
Cc1cc(N/N=C/c2ccc(N(C)C)cc2)nc(NCc2ccccc2)n1	Pf growth 48h inconclusive, Pf growth 96h inconclusive
C1=C2C[N+]3(CCCC3)CC2Cc2ccc3ccccc3c21 (stereo not given)	Pf growth 96h 0.738µM (no result: Pf growth 48h)
COC(=O)C(C(=O)OC)C(C(C)C)C(C(=O)OC)C(=O)OC	none
O=C(NCc1ccccn1)c1ccc(OC2CCN(Cc3ccccc3)CC2)cc1	none
c1csc(CSc2nc3ccccc3s2)c1	CHX counter 34, Pf growth 96h inconclusive, Shiga toxin inh 136
CC(C)Nc1nc(Cl)nc(Nc2ccccc2)n1	CHX counter 39, Pf growth 96h inconclusive, Shiga toxin inh 53
C=CCNC(=S)Nc1ccc2nc(C)c(C)nc2c1	CHX counter 27
CC1CCN(C(=O)CSc2nnc3c(n2)[nH]c2ccc(F)cc23)CC1	Pf growth 48h 1.65µM, Pf growth 96h inconclusive
COC(=O)C1=C(C)Nc2ccc(C)cc2S1	CHX counter 24.5, Pf growth 96h inconclusive (no result: Pf growth 48h)
Cc1ccc(NCC(=O)N=Nc2c(O)[nH]c3ccc([N+](=O)[O-])cc23)cc1	CHX counter 43.5, Pf growth 96h inconclusive
COc1cc(OC)cc(C(=O)N2CCN(C(=O)c3cccs3)CC2)c1	none
CC(C)c1nnc(NC(=O)c2cccc(NC(=O)C(F)(F)F)c2)s1	CHX counter 46.9, Shiga toxin inh 84.4 (no result: NS1 function inh)
Cc1ccc(-c2[nH]c(-c3ccc(Cl)cc3)nc2SCC(=O)NCC2CCCO2)cc1 (stereo not given)	Pf growth 48h inconclusive, Pf growth 96h 9.28µM
O=C(Cc1ccc2c(c1)CCCC2)Nc1ccccc1Br	Pf growth 48h 3.7µM, Pf growth 96h 2.62µM
COc1ccc(NC(=O)COc2ccccc2)c(OC)c1	CHX counter 34, Shiga toxin inh 51 (no result: Pf growth 96h)
